Bioassay records deposited in PubChem BioAssay by National Center for Advancing Translational Sciences (NCATS).
DRD3 agonist: agonists of human D3 dopamine receptor | P35462 | D3R DiscoveRx beta-arrestin cells, luminescence, 90 min | max activation, % | 0.58% of 410,000 active; in the data active means max activation above about 30%
Target sequence (P35462 whole entry, looked up): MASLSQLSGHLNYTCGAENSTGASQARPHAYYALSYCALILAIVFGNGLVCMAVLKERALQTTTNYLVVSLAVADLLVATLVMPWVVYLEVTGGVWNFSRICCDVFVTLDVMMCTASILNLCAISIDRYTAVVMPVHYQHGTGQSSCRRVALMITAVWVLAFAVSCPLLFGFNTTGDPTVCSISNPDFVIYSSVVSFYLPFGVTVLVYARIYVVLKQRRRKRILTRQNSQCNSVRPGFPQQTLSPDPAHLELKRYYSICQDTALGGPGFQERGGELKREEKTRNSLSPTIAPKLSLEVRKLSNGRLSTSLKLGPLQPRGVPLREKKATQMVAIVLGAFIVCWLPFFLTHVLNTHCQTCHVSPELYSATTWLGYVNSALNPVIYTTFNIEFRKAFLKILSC
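Cells at 1500/well, incubated overnight, then treated with pinned compounds (dopamine as control) for 90 min at 37 degrees C. DiscoveRx reagent added for 30 - 60 minutes at room temperature; luminescence read.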
TGFb inhibitor: blocks TGF-b signaling | HepG2 CAGA-GFP TGF-b/SMAD3 reporter, GFP fluorescence, 18 h; TGF-beta stimulated, 500 pg/mL final | Potency, µM (highest dose often 46.1 µM), hits mostly inhibitors | 1.2% of 410,000 active | AID 588855; further: nearly all actives have a fitted effect of over 65% in size
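HEPG2 CAGA-GFP reporter cells (1000/well, DMEM with 1% FBS) received compounds, then recombinant TGF-beta at 500 pg/mL final for 18 hours at 37 degrees C. Per-cell GFP summed per well was normalised to unstimulated and stimulated DMSO controls before curve fitting.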
HepG2 tox: kills HepG2 cells in TGF-b inhibitor counter-screen; HepG2 CAGA-GFP viability, ATP luminescence, 18 h; 0.76% of 410,000 active; Potency, µM (doses to about 46.1 µM), usual class: cytotoxic
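HepG2 CAGA-GFP cells (1000/well, DMEM with 1% FBS) received compound, then TGF-beta at 500 pg/mL final, and were incubated 18 hours at 37 degrees C. Viability was read by CellTiter-Glo luminescence. Media-only wells were set as complete cell-killing and DMSO as no toxicity.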
D3 antag: antagonists of human D3 dopamine receptor; P35462; D3R cells, DiscoveRx beta-arrestin luminescence, antagonist mode; hits give low values; max response, negative = inhibition, %; 2.5% of 360,000 active; AID 652054; in the data active means max response below about -50%; inconclusive means no clear call, values can overlap the other calls
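Cells expressing the human receptor were seeded at 1500 cells/well, incubated overnight at 37 degrees C in 5% CO2, then exposed to library compounds with dopamine controls for 90 minutes at 37 degrees C before luminescent detection.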
ATXN viability: viability counter-screen for ATXN expression inhibitors. AID 651635. 0.49% of 400,000 active. S2 cells (HEK-293 line with an ATXN2-luciferase reporter) viability, CellTiter-Fluor protease fluorescence, 24 h. Potency, µM (titrated, usually from 56.7 µM), actives largely listed as cytotoxic; further: nearly all actives have a fitted effect of over 40% in size
ATXN2 expr inh: reduces ATXN2 reporter expression in HEK-293 cells. Potency, µM (top dose mostly 57 µM), hits mostly inhibitors. HEK-293 ATXN2-luciferase reporter, luminescence, 24 h. 0.72% of 360,000 active; further: nearly all actives have a fitted effect of over 55% in size
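ATXN2-luciferase reporter cells (luciferase flanked by upstream and downstream ATXN2 gene portions) were treated 24 h at 37 °C with compounds at up to 57 uM. SteadyGlo luminescence gave expression; GF-AFC fluorescence gave viability.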
Hits are given with their value; i = inactive; ? = inconclusive; nt = no result shown. In the library only some 4.8% were active in any assay of this set; here they are far more common. Unless noted, the call rests on the fitted dose curve; in most records, active means well fitted curve in the direction sought with a large enough effect; inconclusive means small, poorly fitted or top-dose-only effect, or another doubt; inactive means no such curve, though single readings can be large; an effect the other way counts as inactive or inconclusive.

SMILES	DRD3 agonist	TGFb inhibitor	HepG2 tox	D3 antag	ATXN viability	ATXN2 expr inh
COc1ccc(C[C@H]2CN3C(=NC[C@@H]3Cc3ccccc3)N2CCNC(=O)CCC2CCCCC2)cc1	i	?	i	-61.8	22.4µM	?
CCOC(=O)COc1ccc(CC)cc1C(=O)c1ccn2nc(-c3ccc(Cl)cc3)cc2n1	i	?	i	nt	i	i
CC(=O)c1ccc(-c2ccc3c4c(ccc3c2)OC(CNC(=O)C(C)N2CCOCC2)C4)s1 (configuration not stated)	nt	nt	nt	nt	i	nt
CN(CC1CCN(CCc2cccc(C(F)(F)F)c2)CC1)C(=O)c1ccc(F)cc1	i	i	i	-87	i	i
O=C(Cn1nc(C(F)(F)F)c2c1CCCC2)Nc1ccc(Br)cc1	i	i	i	nt	nt	nt
C=CCOc1ccccc1CNCCCN1CCOCC1	i	i	i	-59	i	i
Cn1cc(-c2csc(C(C)(O)c3cccnc3)n2)cn1 (configuration not stated)	i	i	2.2µM	i	i	i
Cc1cc(C)cc(NS(=O)(=O)c2ccc3c(c2)NC(=O)C(C)S3)c1 (configuration not stated)	i	?	i	nt	nt	nt
Cc1ccc(C)c2c(C)ccnc12	nt	i	i	nt	nt	nt
O=C(CN(CCc1c[nH]c2ccccc12)S(=O)(=O)c1ccccc1)N1CCCCCC1	nt	i	i	nt	nt	nt
Nc1sc(-c2ccccc2)cc1C(=O)N1CCNCC1	i	nt	nt	-54	nt	nt
Cc1ccc(CCNC(=O)CCn2nc(-c3ccc(Cl)cc3)ccc2=O)cc1	i	i	i	nt	i	i
O=C(Nc1ccccc1Cl)C1CCN(c2nc3ccccc3[nH]2)CC1	i	i	i	nt	nt	nt
COc1ccc(C2=C(C)C(N3CCC(C(=O)Nc4cc(C)ccc4C)CC3)=NS2(=O)=O)cc1	i	i	i	nt	i	i
C[C@@H]1CN([C@H](C)CO)C(=O)c2c(c3ccccc3n2C)-c2ccccc2CO[C@H]1CN(C)Cc1cccc(C(=O)O)c1	i	i	i	i	i	i
CCc1ccccc1NC(=S)NC1CC2CCCC(C1)N2Cc1cccs1 (configuration not stated)	i	i	i	-76	i	i
CNC(=S)NC1CC2CCC(C1)N2Cc1ccccc1 (configuration not stated)	i	i	i	-81	i	i
CCCCCOc1ccc(C2SC(=O)NC2=O)cc1OCC (configuration not stated)	i	nt	nt	nt	i	i
O=C(NC(CSCc1ccccc1)C(=O)N/N=C/c1ccc(O)cc1O)c1ccc([N+](=O)[O-])cc1 (configuration not stated)	50.1	?	i	i	i	3.16µM
COc1ccccc1CNC(=O)Nc1nc(C(N)CCc2ccccc2)cs1 (configuration not stated)	i	?	13µM	i	nt	?
CC1CCN(c2ccc(-c3cccc(NS(=O)(=O)c4cccs4)c3)nn2)CC1	i	i	i	nt	?	i
N#CC1C(=O)c2ccccc2C1c1ccccc1 (configuration not stated)	i	?	14.1µM	i	?	?
COc1ccc(NC(=O)Nc2cccc3ccccc23)c(OC)c1	i	i	i	i	i	i
CN1CCc2nc(SCC(=O)Nc3cccc(F)c3)c(C#N)c(-c3cccs3)c2C1	i	i	i	-50.3	i	i
COc1ccc(OC)c(CN2CCOc3ccc(C(O)c4cccnc4)cc3C2)c1 (configuration not stated)	nt	nt	nt	nt	i	nt
SMILES	DRD3 agonist	TGFb inhibitor	HepG2 tox	D3 antag	ATXN viability	ATXN2 expr inh
CC(C)(C)c1ccccc1OCC(O)CN1CCN(c2ccccn2)CC1 (configuration not stated)	i	?	i	?	?	?
O=C(C[C@H]1C(=O)N(CCc2ccccc2)C[C@@H]1Cc1ccccc1)Nc1ccccc1	i	11µM	i	i	?	i
COC(=O)c1[nH]c2cc(OC)ccc2c1NC(=O)CCN1CCN(c2cccc(C)c2C)CC1	i	?	i	-80	i	i
CC1=CC(C)(C)Nc2ccc(OC(=O)CN3C(=O)CCC3=O)cc21	i	i	16µM	?	i	?
CN(C)c1nc2cc3c(cc2cc1CN(CC1CCCO1)C(=O)c1cccc(F)c1)OCO3 (configuration not stated)	nt	nt	nt	nt	i	nt
CC(C)c1ccc(C(C)NC(=O)C2CCCC2)cc1 (configuration not stated)	31	i	i	i	i	nt
COC(=O)c1[nH]c2ccccc2c1NC(=O)CCN1CCSCC1	i	i	i	-57	i	i
Cc1ccccc1C1(CC(=O)N2CCOCC2)CC(=O)N(Cc2cccnc2)C1=O (configuration not stated)	nt	nt	nt	nt	i	nt
CCOC(=O)N1CCC(N2CCCC(C(=O)c3cc(F)ccc3OC)C2)CC1 (configuration not stated)	i	i	i	-68	i	i
COc1ccc(CN(C)S(=O)(=O)c2nnc(NC(=O)C(C)C)s2)cc1OC	i	i	i	nt	nt	nt
CCOc1ccc(CCNC(=O)Cn2ncc3c([nH]c4ccccc43)c2=O)cc1OCC	i	i	i	nt	i	i
CC1CCN(S(=O)(=O)c2cc(C(=O)NCCc3ccccc3)n(C)c2)CC1	i	?	i	nt	i	i
C[n+]1ccc(/C=C/c2ccc(C=S)cc2)c2ccccc21	nt	i	i	nt	nt	nt
Cc1ccccc1OCC(O)Cn1c(=N)n(CCN2CCCCC2)c2ccccc21 (configuration not stated)	i	nt	16µM	nt	nt	nt
NS(=O)(=O)c1ccc(CCNC/C=C/c2ccccc2)cc1	i	i	i	-71	i	nt
COc1ccc(/C(C)=C/C(=O)O)c(OC)c1	nt	nt	nt	nt	i	i
O=C(CSc1nccn1Cc1ccc(F)cc1)NCc1ccc(F)cc1	i	i	i	nt	i	i
CC(=O)c1ccc(-c2cccc(-c3cc(=O)oc4ccc(C(C)(C)C)cc34)c2)cc1	39	?	i	i	i	i
Cc1noc(NS(=O)(=O)c2ccc(NC(=O)c3ccc(Br)o3)cc2)c1C	i	i	i	-72	i	i
Cc1ccc(CC(=O)Nc2ncc([N+](=O)[O-])s2)cc1	i	i	i	i	?	nt
O=C(Nc1ccc(C(F)(F)F)cc1)C1CCCN(c2cnccn2)C1 (configuration not stated)	i	i	i	nt	nt	nt
COc1ccc(CCNc2ncnc3c2nnn3C)cc1	i	?	i	nt	nt	nt
O=C(C1CC1)N1CCN(c2ccnc3cc(Cl)ccc23)CC1	i	?	i	-67.9	i	i
CCn1cc([N+](=O)[O-])c(C(=O)N2N=C(c3ccc(OC)cc3OC)CC2c2ccccc2O)n1 (configuration not stated)	i	?	i	?	i	i
CN(C)C(CNC(=O)c1ccc(C2SCCS2)cc1)c1ccccc1 (configuration not stated)	i	i	i	-53	i	i
Cc1cccc(NC(=O)CSc2nc3c([nH]c4ccccc43)c(=O)n2C)c1	i	?	i	-70.5	?	?
COc1ccccc1CNC(=O)Cn1ncc2c(C)n(Cc3ccccc3Cl)c(C)c2c1=O	i	?	i	nt	nt	nt
